Assay outcomes: PubChem, Broad Institute
Most compounds without a hit are left out; they make up all but 2.3% or so of the library.
U2OS ROS induce: inducers of reactive oxygen species in cancer cells; AID 624156; 2% of 46,000 active; ROS induction (% of piperlongumine), % at 10 µM; U2OS ROS induction, H2DCF-DA fluorescence; in the data active = ROS induction above about 79%, passing the limit was not always enough
YB-1 expression: YB-1 expression inhibition; delta delta Cp (YB-1 minus CDIP) (no concentration beside the values); U2OS, qRT-PCR YB-1 vs CDIP delta delta Cp, 16 h; hits give high values; zero = DMSO, each unit about twofold; 0.37% of 30,000 active; AID 434959;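 active = delta delta Cp rounded down to an integer at or above 3, about 3 SD of DMSO wells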;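 also: higher means less YB-1 transcript or more CDIP transcript relative to DMSO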
Numbers stand for hits; 0 = inactive; - = no result shown.

SMILES	U2OS ROS induce	YB-1 expression
COc1ccc([Si](C)(C)[C@H]2[C@H](CCn3cc(CCO)nn3)O[C@@]3(C(=O)N(Cc4cccc(N5CCOC5=O)c4)c4ccccc43)[C@@H]2C)cc1	107	0
COc1ccc(S(=O)(=O)Nc2ccc3c(c2)CC(=O)N([C@H](C)CO)C[C@@H](C)[C@@H](CN(C)C(=O)Nc2ccc4c(c2)OCO4)O3)cc1	0	0
O=C(CC1(O)C(=O)Nc2ccccc21)C1CC2C=CC1C2 (stereo not drawn)	0	-
O=C(CC(C(=O)N1CCc2ccccc21)C(=O)N1CCc2ccccc21)c1ccccc1	0	0
C[C@H](CO)N1C[C@H](C)[C@H](CN(C)Cc2cccc(C(F)(F)F)c2)Oc2ncc(-c3cccc(C(F)(F)F)c3)cc2C1=O	160	0
CCc1ccc2nc(N3CCC(C(=O)NCC4COc5ccccc5O4)CC3)sc2c1 (stereo not drawn)	0	-
C[C@H](CO)N1C[C@H](C)[C@@H](CN(C)Cc2ccc(Oc3ccccc3)cc2)Oc2c(NC(=O)Nc3ccccc3)cccc2C1=O	101	0
O=C1CC(c2cccs2)SC(N(c2ccccc2)c2ccccc2)=N1 (stereo not drawn)	0	-
COc1ccc(S(=O)(=O)N(C)C[C@@H]2Oc3ccc(NC(=O)Nc4ccccc4)cc3CC(=O)N([C@@H](C)CO)C[C@@H]2C)cc1	112	0
[N-]=[N+]=NCc1ccccc1C[C@@]1(C(=O)NCC(O)CO)N=C(c2ccc(OCCCO)cc2)O[C@@H]1c1ccccc1 (stereo partly drawn)	0	9.1
Cc1cc(NC(=O)C2CCCCC2C(=O)O)ccc1NC(=O)c1ccccc1 (stereo not drawn)	126.3	-
Cc1noc(C)c1S(=O)(=O)Nc1ccc2c(c1)CC(=O)N([C@@H](C)CO)C[C@H](C)[C@H](CN(C)CC1CCCCC1)O2	0	0
COc1ccc(NC(=O)Nc2cccc3c2O[C@H](CN(C)Cc2ccccc2)[C@@H](C)CN([C@@H](C)CO)C3=O)cc1	0	3.6
C=CCN1Cc2ccccc2[C@H]2OC(c3ccc(OCCCO)cc3)=N[C@@]2(CCS(=O)(=O)c2ccccc2)C1=O	113	0
COc1ccc(NC(=O)Nc2ccc3c(c2)CC(=O)N([C@@H](C)CO)C[C@@H](C)[C@@H](CN(C)C(=O)NC2CCCCC2)O3)cc1	0	0
C[C@H](CO)N1C[C@H](C)[C@@H](CN(C)Cc2ccccc2)Oc2c(cccc2N(C)C)C1=O	0	0
O=C(NCCCc1nc2ccccc2n1CCCOc1ccccc1)c1ccco1	0	-
C[C@@H]1CN([C@H](C)CO)C(=O)Cc2cc(NS(=O)(=O)c3ccc(Cl)cc3)ccc2O[C@H]1CN(C)C(=O)Nc1ccc(F)cc1	0	0
C[C@@H]1CCCCO[C@H](CN(C)C(=O)CCCN(C)C)[C@@H](C)CN([C@H](C)CO)C(=O)c2cc(NC(=O)C3CCCCC3)ccc2O1	105	0
Cc1cc(C(=O)Nc2cccc3c2O[C@H](CN(C)Cc2ccc(C(=O)Nc4ccccc4N)cc2)[C@@H](C)CN([C@@H](C)CO)C3=O)n(C)n1	189	0
CC1CC(=O)N(c2cc(C(F)(F)F)cc(C(F)(F)F)c2)C1=O (stereo not drawn)	0	-
c1ccc(N=C(Nc2ccccc2)N2CCOCC2)cc1	0	-
C[C@H](CO)N1C[C@H](C)[C@@H](CN(C)Cc2ccncc2)Oc2c(NC(=O)CCCCCC(=O)Nc3ccccc3N)cccc2C1=O	0	0
O=C(NCc1ccco1)c1cc(-c2ccc(F)cc2)no1	0	-
C[C@H](CO)N1C[C@H](C)[C@H](CN(C)S(=O)(=O)c2cccc(F)c2)Oc2ncc(-c3cccc(C(F)(F)F)c3)cc2C1=O	0	0
SMILES	U2OS ROS induce	YB-1 expression
O=C(Nc1cc(Cl)cc(Cl)c1)c1cc(S(=O)(=O)N2CCCc3ccccc32)ccc1F	0	-
O=C1CC(N2C(=O)C3CC=CCC3C2=O)C2COC1O2 (stereo not drawn)	91	-
COC(=O)c1c(-c2ccc(OC)c(OC)c2)csc1NC(=O)C1CC1c1ccccc1 (stereo not drawn)	0	-
O=C(NCCC1=CCCCC1)C1CCN(C(=O)c2cc3sccc3n2Cc2ccc(F)cc2)CC1	0	-
CCCn1c(-c2ccc(S(=O)(=O)N3CCOCC3)cc2)csc1=Nc1ccccc1	83.5	-
CCC(C)NC(=O)c1cc(-c2ccccn2)nc2ccccc12 (stereo not drawn)	0	-
CSc1nc(-c2ccccc2)nc2c1Cc1ccccc1O2	0	-
CC(NC(=S)NC(=O)c1cccs1)C12CC3CC(CC(C3)C1)C2 (stereo not drawn)	0	-
COc1ccc(OC)c(S(=O)(=O)NCc2cn3ccccc3n2)c1	0	-
O=C(NC1CC1)c1n[nH]c(=O)c2ccccc12	0	-
O=C(c1ccco1)N(Cc1ccco1)c1ccc(O)cc1	0	-
CC(=O)OC1/C=C(/C(=O)O)CC/C=C(/C)C(=O)/C=C\C1(C)C (stereo not drawn)	90.2	0
CCOC(=O)c1cnc2cc(C(F)(F)F)ccc2c1N(C)Cc1ccccc1	0	0
